# Measurements published in PubChem BioAssay.
# Values without a mark were called inactive. How the calls were made is not given here.
# Molecular target: Pantothenate synthetase (Mycobacterium tuberculosis (strain ATCC 25618 / H37Rv)) (UniProt P9WIL5)
# Experiment: Recombinant Mtb pantothenate synthetase (PanC) inhibitors, coupled enzyme, confirmatory (AID 375);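 further: 0% = full reaction with vehicle and 100% = no enzyme background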
# Details: coupled enzyme assay; at 10 µM, hits give high values
# Pantothenate synthetase (Mycobacterium tuberculosis (strain ATCC 25618 / H37Rv)), sequence (P9WIL5 whole entry, looked up): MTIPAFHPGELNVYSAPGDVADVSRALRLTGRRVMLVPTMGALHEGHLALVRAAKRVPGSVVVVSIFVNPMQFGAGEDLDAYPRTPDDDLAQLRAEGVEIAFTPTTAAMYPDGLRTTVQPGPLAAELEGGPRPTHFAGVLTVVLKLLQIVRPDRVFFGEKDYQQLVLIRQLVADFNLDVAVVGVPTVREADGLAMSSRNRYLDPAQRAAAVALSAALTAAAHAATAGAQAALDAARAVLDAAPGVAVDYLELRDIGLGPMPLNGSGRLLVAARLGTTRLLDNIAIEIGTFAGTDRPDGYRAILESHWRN
row,SMILES,inhibition [%]
1,COc1cc2cc(C(c3nnnn3C3CCCC3)N(C)C3CCCCC3)c(=O)[nH]c2cc1OC (stereo not given),9
2,Cc1cc(C)nc(SCc2csc(N)n2)n1,1
3,CC(=O)Nc1ccc(NC2=CC(=O)CC(C)(C)C2)cc1,4
4,COc1cccc(NC(=O)COC(=O)c2cccnc2)c1,0
5,Nc1cccc(C(=O)O)c1,0
6,Cc1ccc(C2Nc3ccccc3-c3nc4ccccc4n32)o1 (stereo not given),0
7,COc1ccccc1CNC(=O)CCNC(=O)Cn1ccc2ccccc2c1=O,6
8,O=C1CC2CS(=O)(=O)CC2N1c1ccc(Oc2ccccc2)cc1 (stereo not given),0
9,Cc1ccc(NC(=O)COC(=O)c2ccn(C)n2)cc1,0
10,CCOc1ccccc1N(CC(=O)N1CCCCCC1)S(C)(=O)=O,0
11,Cc1ccc(C)c(-n2c(CNC(=O)c3ccco3)nnc2SCC(=O)Nc2nnc(C)s2)c1,0
12,COc1ccc(C2CC(=O)C(C=NCCN3CCOCC3)=C(O)C2)cc1 (stereo not given),0
13,O=C(Nc1cccc(-c2nnc(-c3ccccc3)o2)c1)C1CCCCC1,0
14,COC(=O)c1c(N)nc(C)n1-c1ccc(OC)cc1,0
15,Cc1cc(C)n2nc(SCc3nc4ccccc4[nH]3)nc2n1,6
16,NS(=O)(=O)c1cc2c(cc1Cl)NC(C(Cl)Cl)NS2(=O)=O (stereo not given),2
17,O=c1oc2ccccc2c2nccnc12,0
18,COC(=O)c1ccccc1NS(=O)(=O)c1ccc(F)cc1,0
19,COc1cccc(C2=NOC(C(=O)N3CCc4ccccc4C3)C2)c1 (stereo not given),0
20,CC(C)C(OC(=O)c1ccco1)C(=O)NCc1ccccc1 (stereo not given),5

row,SMILES,inhibition [%]
1,Nc1nc(-c2ccc(Cl)cc2)nn1C(=O)c1cccnc1,0
2,CCn1cc(C(=O)O)c(=O)c2cnc(N3CCNCC3)nc21,1
3,OC1C=CSc2nc3ccccc3n21 (stereo not given),0
4,CCOC(=O)CN1CC23C=CC(O2)C(C(=O)NCc2ccc(F)cc2)C3C1=O (stereo not given),0
5,Cc1noc(NS(=O)(=O)c2ccc(NC(=O)CCC3CCCC3)cc2)c1C,0
6,CCNCC(O)COCC(O)CNCC (stereo not given),0
7,C[N+](C)(C)CCCCCCCCCC[N+](C)(C)C,4
8,CCOC(=O)C1CCN(C(=O)C2CCN(S(=O)(=O)c3cc(Cl)ccc3Cl)CC2)CC1,12
9,CC1(C)CC(=O)C(C=Nc2ccc3c(c2)OCO3)=C(O)C1,7
10,COC(=O)c1cc(NC(=O)C2COc3ccccc3O2)cc(C(=O)OC)c1 (stereo not given),0
11,O=C1NC(=O)C(c2ccccc2)(c2ccccc2)N1,0
12,COCCn1nnnc1C(c1cccs1)N1CCN(c2cc(C)ccc2C)CC1 (stereo not given),0
13,CCOC(=O)C1CCCN(c2c(N3CCN(c4ccccn4)CC3)c(=O)c2=O)C1 (stereo not given),2
14,COc1cccc(Oc2cnc(N)nc2-c2ccc(OC)cc2O)c1,2
15,O=C(OCC#CCSc1nnc(-c2ccccc2)o1)c1cccs1,0
16,CCOC(=O)n1c(=O)oc2cc(S(=O)(=O)N3CCCCC3)ccc21,7
17,C=CCOc1cccc(C2/C(=C(\O)c3ccc(F)cc3)C(=O)C(=O)N2CCN(C)C)c1 (stereo not given),0
18,Cc1cc(C)c(NC(=O)C2CCCN2CCO)c(C)c1 (stereo not given),0
19,COC(=O)c1sccc1NC(=O)c1ccncc1,6
20,O=C(NC1CCCCC1)c1cc2nc(-c3ccco3)cc(C(F)(F)F)n2n1,0
